Records with an inconclusive call do not appear. The source made the active and inactive calls. Calls follow the shape of the dose curve; as a rule, active = well fitted curve in the direction sought with a large enough effect; inconclusive = small, poorly fitted or top-dose-only effect, or another doubt; inactive = no such curve, though single readings can be large; an effect the other way counts as inactive or inconclusive.

Test [1] deals with Phospholipid hydroperoxide glutathione peroxidase GPX4 (Homo sapiens) (UniProt P36969). In words: Primary qHTS Assay for Inhibitors of Recombinant Selenoprotein Glutathione Peroxidase 4 (GPX4) (AID 1845192). Also: nearly all actives have a fitted effect of over 65% in size. Also: potency is read from the fitted curve at half-maximal effect. The method, boiled down:
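GR-coupled readout: 100 nM GR, 1 mM GSH, 0.5 mM NADPH; NADPH fluorescence (ex 340/em 450 nm) read at t=0 and after 15 min RT. GPX4 200 nM, preincubated 30 min with compound; substrate 0.5 mM CHP.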

The nature of test [2]: Primary fluorescence-based thiol-reactive (MSTI) qHTS assay for identification of artifact compounds. (AID 1845221).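 Also: series mostly up to about 54 µM; thiol-reactive compounds lower the probe fluorescence signal; nearly all actives have a fitted effect of over 65% in size.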 Put shortly:
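Curve-fitted percent inhibition (4-parameter Hill) derived from fluorescence, Ex 525/Em 598 nm, scaled with Acetyl-MSTI and MSTI; 1 h incubation at room temperature.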
For orientation: qHTS replaces the single test concentration by a dilution series.

Test [3] has as its system Nanoluciferase (engineered Oplophorus gracilirostris luciferase). In words: Primary Nanoluciferase (NLuc) qHTS assay for identification of artifact compounds. (AID 1845222).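 Also: NLuc secreted into diluted conditioned medium of S16 cells; series mostly up to about 54 µM.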 Put shortly: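 Using secreted nanoluciferase in S16 culture medium (0.22 um filtered, 1:55 dilution), compounds were preincubated 15 min at RT. Signal was generated with Nano-Glo reagent (1:100) over 5 min.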

Test [4] in a line: Primary redox qHTS assay for identification of artifact compounds. (AID 1845223). The method, boiled down: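 Amplex Red (25 uM) and HRP (250 mU/mL) in HBSS, with compounds for 15 min, then 250 uM DTT for 30 min, room temperature, dark. Fluorescence 525/598 nm read; normalized to DMSO and 10 uM DA3003; Hill fit.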
A short description of test [5]: Quantitative High-Throughput drug screen in 47 multiple myeloma cell lines against the NCATS MIPE library collection: FR4_PLB cell viability assay (AID 1918924; also: nearly all actives have a fitted effect of over 35% in size; also: potency is read from the fitted curve at half-maximal effect). Put shortly: (§1)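 Viability readout: CellTiter-Glo luminescence following 5 min room-temperature incubation with reagent. Prior exposure: 48 h, 37C, humidified 5% CO2, 500 cells per well.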
The nature of test [6]: Quantitative High-Throughput drug screen in 47 multiple myeloma cell lines against the NCATS MIPE library collection: Delta47_JCRB cell viability assay (AID 1918925; also: nearly all actives have a fitted effect of over 45% in size; also: potency is read from the fitted curve at half-maximal effect). Put shortly:
as §1

Test [7] in a line: Quantitative High-Throughput drug screen in 47 multiple myeloma cell lines against the NCATS MIPE library collection: EJM_DSMZ cell viability assay (AID 1918926; also: nearly all actives have a fitted effect of over 30% in size; also: potency is read from the fitted curve at half-maximal effect). Put shortly:
as §1

Test [8] in a line: Quantitative High-Throughput drug screen in 47 multiple myeloma cell lines against the NCATS MIPE library collection: ARP1_JJKsccF8 cell viability assay (AID 1918928; also: nearly all actives have a fitted effect of over 40% in size; also: potency is read from the fitted curve at half-maximal effect). The method, boiled down: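 Myeloma cells, 500 per well, were exposed to MIPE 4.0 drugs by pin transfer for 48 h at 37 °C, 5% CO2. Viability was read as ATP luminescence with CellTiter-Glo, normalised to DMSO-only (100%) and medium-only (0%) wells.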

Test [9] can be described thus: Quantitative High-Throughput drug screen in 47 multiple myeloma cell lines against the NCATS MIPE library collection: ARD_JJKsccE7 cell viability assay (AID 1918929; also: potency is read from the fitted curve at half-maximal effect). The method, boiled down: as §1
Test [10] is described as follows: Quantitative High-Throughput drug screen in 47 multiple myeloma cell lines against the NCATS MIPE library collection: Karpas620_DSMZ cell viability assay (AID 1918959). Also: nearly all actives have a fitted effect of over 30% in size. Also: potency is read from the fitted curve at half-maximal effect. Put shortly: as §1
The target of test [11] is Luciferin 4-monooxygenase (Photinus pyralis) (UniProt P08659). In words: Primary firefly luciferase (FLuc) qHTS assay for identification of artifact compounds. (AID 1845220). Also: nearly all actives have a fitted effect of over 60% in size. Put shortly: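 In this counter-screen for luciferase artifacts, test compounds met substrate (10 uM each luciferin and ATP) before 10 nM enzyme started the reaction. Light output was measured 5 min later.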

The target in test [12] is Glutathione peroxidase 1 (Homo sapiens) (UniProt P07203). In words: Primary qHTS Assay for Inhibitors of Recombinant Selenoprotein Glutathione Peroxidase 1 (GPX1) (AID 1845191). Also: nearly all actives have a fitted effect of over 65% in size. Also: potency is read from the fitted curve at half-maximal effect. Put shortly:
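Recombinant GPX1 (10 nM final) was preincubated with compound for 30 min at room temperature, then reacted with 1 mM GSH, 0.5 mM CHP, 0.5 mM NADPH and 100 nM glutathione reductase; NADPH fluorescence (340/450 nm) was read at 0 and 15 min.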

A short description of test [13]: Quantitative High-Throughput drug screen in 47 multiple myeloma cell lines against the NCATS MIPE library collection: AMO1_DSMZ cell viability assay (AID 1918927; also: nearly all actives have a fitted effect of over 30% in size; also: potency is read from the fitted curve at half-maximal effect). Put shortly:
as §1

Chain of Glutathione peroxidase 1 (Homo sapiens) (P07203 whole entry, looked up): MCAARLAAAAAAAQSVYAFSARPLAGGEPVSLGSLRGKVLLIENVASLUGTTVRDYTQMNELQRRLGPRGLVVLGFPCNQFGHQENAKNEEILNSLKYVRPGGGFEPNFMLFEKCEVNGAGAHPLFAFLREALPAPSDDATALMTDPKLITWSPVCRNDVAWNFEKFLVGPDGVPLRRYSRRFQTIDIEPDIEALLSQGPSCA
Chain of Phospholipid hydroperoxide glutathione peroxidase GPX4 (Homo sapiens) (P36969 whole entry, looked up): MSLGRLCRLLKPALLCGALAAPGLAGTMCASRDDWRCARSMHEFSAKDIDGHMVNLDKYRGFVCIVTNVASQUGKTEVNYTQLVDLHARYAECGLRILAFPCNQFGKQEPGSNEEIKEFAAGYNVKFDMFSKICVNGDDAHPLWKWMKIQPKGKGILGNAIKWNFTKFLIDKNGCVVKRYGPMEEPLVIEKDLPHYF

As for `COc1nc(-c2ccc3c(c2)OCO3)n(-c2ccc(NC(=O)CSc3ccccc3)cc2)n1`, the Potency result in [1], in test [2], in test [5], in [6], in test [7] and in test [8] was “inactive” each time. Moreover, the Potency result in test [9] and in test [10] was “inactive” throughout. Also, the compound was classed as inactive in test [3] and in [4].

For `CCOc1cc(C(=O)Nc2ccc(Cl)c(-c3nc4ccccc4[nH]3)c2)cc(OCC)c1OCC`, the Potency entry in [1], in test [11] and in test [2] was “inactive” throughout. The call in [3] and in [4] was inactive. For the same compound, the Potency in [6] is 18.7 µM (active); in test [7], 13.2 µM (active); in test [10], 13.2 µM (active).

Take `O=C(O)[C@@H](c1ccc(OCc2ccc3ccccc3n2)cc1)C1CCCC1`: the Potency entry in test [12], in test [1], in [5], in test [13], in [8] and in [9] was “inactive” throughout. Besides, the Potency result in test [10] is “inactive”.

Turning to `COc1ccccc1[C@H](c1cccc2ccccc12)[C@@](C)(C#N)C(=O)N1CCC(c2cccc(C(F)(F)F)c2)CC1`, the Potency entry in test [1] and in test [2] was “inactive” in each case. Further, the compound was classed as inactive in [3] and in test [4]. Also, the Potency in test [6] is 8.33 µM (active); in test [7], 13.2 µM (active); in test [13], 2.64 µM (active); in test [8] it was 8.33 µM (active); in test [9], 4.18 µM (active).

Turning to `Cn1c(=O)c(F)c(Nc2ccc(I)cc2F)c2c(=O)n(C[C@@H](O)CO)cnc21`, the Potency result in test [12], in test [1], in test [5] and in test [7] was “inactive” throughout. Besides, in test [10], the Potency was 0.0118 µM (active).

In the case of `N#CC[C@H](C1CCCC1)n1cc(-c2ncnc3[nH]ccc23)cn1`, the Potency in test [12] was 25.5 µM (active); in test [7], 7.43 µM (active); in test [13], 6.62 µM (active); in test [10], 5.26 µM (active). In addition, the Potency entry in test [11], in [2] and in test [8] was “inactive” each time. In addition, the result in [3] and in test [4] was inactive.

For `Cc1ccc(NC(=O)c2cccc(C(C)(C)C#N)c2)cc1Nc1ccc2ncn(C)c(=O)c2c1`, the Potency result in test [12] and in test [1] was “inactive” each time. For the same compound, the Potency in [13] was 5.9 µM (active); in test [9], 0.332 µM (active); in test [10], 1.18 µM (active).

As for `Nc1nc2[nH]cc(CCc3ccc(C(=O)N[C@@H](CCC(=O)O)C(=O)O)cc3)c2c(=O)[nH]1`, the Potency result in [12], in test [1], in test [6], in test [7] and in [10] was “inactive” throughout. Moreover, the figures for the Potency in [13], in test [8] and in test [9] were 0.526 µM (active), 0.418 µM (active) and 0.469 µM (active), respectively.

For `COc1ccc(C2=N[C@H](c3ccc(Cl)cc3)[C@H](c3ccc(Cl)cc3)N2C(=O)N2CCNC(=O)C2)c(OC(C)C)c1`, the Potency result in test [12], in test [1], in test [9] and in test [10] was “inactive” each time. Besides, the Potency is 2.35 µM (active) in test [6], 1.66 µM (active) in test [13] and 16.6 µM (active) in [8].

Consider `Cc1c(CCOc2ccc(C(=O)O)cc2)c2cc(Cl)ccc2n1C(c1ccccc1)c1ccccc1`, for which the Potency entry in test [12], in [5], in test [7], in [13], in test [9] and in test [10] was “inactive” each time.

`O=C(C1CC1)N1CC[C@@H](Cn2c(-c3ccc(-c4ccc5occc5c4)cc3)nc3cnccc32)C1`: in test [1], the Potency is 22.7 µM (active).

Take `CS(=O)(=O)c1ccc(C(=O)Nc2ccc(Cl)c(-c3ccccn3)c2)c(Cl)c1`: the Potency entry in test [1], in test [2], in [5], in [7], in [8] and in test [9] was “inactive” in each case. Moreover, in [10], the Potency entry is “inactive”. The result in [3] and in test [4] was inactive.

For `Cn1cc(-c2ccc3nnc(C(F)(F)c4ccc5ncccc5c4)n3n2)cn1`, the Potency entry in test [1], in [11], in test [2], in test [5], in [7] and in test [10] was “inactive” in each case. The result in [3] was inactive. Besides, the Potency in test [13] was 13.2 µM (active).

For the compound `CCc1ccc(CCOc2ccc(CC3SC(=O)NC3=O)cc2)nc1` (centres undefined), the Potency result in test [12], in test [1], in [5], in test [13] and in test [9] was “inactive” throughout.

Turning to `O=C1CCCC2=C1C(c1[nH]ncc1Cl)N=C(Nc1nc3ccccc3o1)N2` (centres undefined), the Potency result in test [1], in test [2], in test [5] and in test [13] was “inactive” in each case. The compound was called inactive in [3] and in [4]. For the same compound, the Potency in test [10] was 4.18 µM (active).

As for `Cc1cnc(Nc2ccc(OCCN3CCCC3)cc2)nc1Nc1cccc(S(=O)(=O)NC(C)(C)C)c1`, the Potency entry in test [1], in test [11] and in [5] was “inactive” in each case. Besides, the compound was called inactive in test [3]. For the same compound, the Potency in test [13] is 0.418 µM (active); in [10] it was 1.48 µM (active).

Regarding `COc1c(Cl)cc2c([nH]c3cnccc32)c1NC(=O)c1cccnc1C`, the Potency entry in test [1] and in test [2] was “inactive” each time. Also, the result in [3] and in test [4] was inactive. Besides, the Potency in [6] is 2.96 µM (active); in test [7] it was 3.72 µM (active); in test [13], 5.26 µM (active); in [9], 3.32 µM (active); in test [10], 18.7 µM (active).

With `O=C(c1cc(Cc2n[nH]c(=O)c3ccccc23)ccc1F)N1CCN(C(=O)C2CC2)CC1`, the Potency entry in [1], in test [2], in test [5], in [8] and in test [10] was “inactive” in each case. The outcome in test [3] and in test [4] was inactive.

`c1ccc(-c2nn3c(c2-c2ccnc4cc(OCCN5CCOCC5)ccc24)CCC3)nc1`: the Potency result in test [12], in test [1], in [7], in test [9] and in test [10] was “inactive” throughout.

Take `S=C(NCc1ccc2c(c1)OCO2)N1CCN(c2ncnc3c2oc2ccccc23)CC1`: the Potency entry in test [12] and in test [2] was “inactive” each time. For the same compound, the compound was called inactive in test [3] and in test [4]. Besides, the Potency was 27 µM (active) in test [5]; 1.08 µM (active) in [6]; 2.7 µM (active) in [13]; 3.03 µM (active) in test [8]; 0.855 µM (active) in [9]; 2.41 µM (active) in test [10].

Regarding `CCC(C)n1ncn(-c2ccc(N3CCN(c4ccc(OC[C@H]5CO[C@](Cn6cncn6)(c6ccc(Cl)cc6Cl)O5)cc4)CC3)cc2)c1=O` (some centres undefined), the Potency result in test [1], in test [2], in [6] and in test [10] was “inactive” in each case. In addition, the outcome in test [3] and in test [4] was inactive. Besides, the Potency in [7] was 2.96 µM (active).

Take `OCCC#Cc1nc(-c2ccc(F)cc2)c(-c2ccncc2)n1CCCc1ccccc1`: the Potency result in test [12] and in test [1] was “inactive” in each case. For the same compound, the Potency was 13.2 µM (active) in test [6], 23.5 µM (active) in test [13], 16.6 µM (active) in [9] and 20.9 µM (active) in test [10].

Consider `OCCn1cc(-c2cnc3nnn(Cc4ccc5ncccc5c4)c3n2)cn1`, for which the Potency in test [1] is 14.3 µM (active). The Potency result in test [2], in test [5], in [6], in [13], in test [8] and in test [9] was “inactive” each time. Also, in test [10], the Potency result is “inactive”. For the same compound, the outcome in [3] and in [4] was inactive.

The record behind these values is PubChem BioAssay (NCATS).
